Assay [1] can be described thus: NCI Yeast Anticancer Drug Screen. Data for the rad50 strain (AID 155).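 Note: 0% = growth of vehicle-only cultures of the same strain.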 The following applies: S. cerevisiae rad50 strain growth inhibition, stronger effect = higher value. The essentials: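 Compounds were tested on a yeast strain with an engineered DNA damage repair alteration; the reported value is growth inhibition normalised to vehicle treatment.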
Assay [2] can be described thus: NCI Yeast Anticancer Drug Screen. Data for the mec2-1 strain (AID 157). The following applies: S. cerevisiae mec2-1 strain, stronger effect = higher value. The essentials:
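Strain: mec2-1 (DNA repair/cell cycle alteration). Compound exposure, then growth measured; inhibition expressed relative to vehicle.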

Assay [3] can be described thus: NCI Yeast Anticancer Drug Screen. Data for the sgs1 mgt1 strain (AID 161).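 Note: 0% = growth of cultures given vehicle only.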 The conditions noted are these: S. cerevisiae sgs1 mgt1 strain, stronger effect = higher value. The method in brief: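 Read-out: growth inhibition vs vehicle controls. Cells: mutant yeast strain deficient in DNA damage repair.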
A short description of assay [4]: NCI Yeast Anticancer Drug Screen. Data for the cln2 rad14 strain (AID 165).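 Note: 0% = growth equal to vehicle treated cultures.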 The conditions noted are these: S. cerevisiae cln2 rad14 strain, stronger effect = higher value. The essentials: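 Compounds are applied to the cln2 rad14 yeast strain, and growth is then compared with that of vehicle-treated cultures to give inhibition.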
A short description of assay [5]: NCI Yeast Anticancer Drug Screen. Data for the bub3 strain (AID 167). The conditions noted are these: S. cerevisiae bub3 mutant strain, stronger effect = higher value. The method in brief: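 Growth of a checkpoint-deficient yeast mutant is measured after compound exposure. Values represent inhibition relative to vehicle.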
Assay [6] can be described thus: NCI Yeast Anticancer Drug Screen. Data for the mlh1 rad18 strain (AID 175). The following applies: S. cerevisiae mlh1 rad18 strain growth inhibition, stronger effect = higher value. The essentials: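 Read-out is yeast growth inhibition, calculated against vehicle-only controls. The compound was applied to a strain engineered with DNA damage repair alterations.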
Where [7] appears, read: at 5.0 µM (retest, dose inferred, filed as 0.5).
Setting [8] is: at 50.0 µM (retest, dose inferred, filed as 5.0).

SMILES strings stand for the structures. About 79,000 compounds went through this panel and 15% of them were active in at least one assay; those are over-represented in the sample as a whole. Values without a mark were called inactive. Activity calls are given as the source filed them. Cut-off read from the data, not from the text of the source: active = growth inhibition above about 70%; inactive = the rest.

Regarding `O=C(COC(=O)c1ccc(O)cc1)c1ccc(-c2ccccc2)cc1`, the growth inhibition in assay [1] (setting [7]) is -16%; in assay [1] (setting [8]), -13%; in assay [1] (at 50.0 µM) it was 21.7%; in assay [2] (setting [7]) it was -4%; in assay [2] (setting [8]) it was 11%; in assay [2] (at 50.0 µM), 25.4%. Further, the growth inhibition was -1% in assay [3] (setting [7]); 12% in assay [3] (setting [8]); 19.9% in assay [3] (at 50.0 µM); 22% in assay [4] (setting [7]); -45% in assay [4] (setting [8]); 28.1% in assay [4] (at 50.0 µM). Further, the growth inhibition is 6% in assay [5] (setting [7]); -20% in assay [5] (setting [8]); 17.6% in assay [5] (at 50.0 µM); -5% in assay [6] (setting [7]); 24% in assay [6] (setting [8]); 19.9% in assay [6] (at 50.0 µM).
In the case of `NNC(=O)C(=O)N/N=C(/CCC(=O)NCCc1ccccc1)CC(=O)c1ccccc1`, the growth inhibition is 1% in assay [1] (setting [7]); 3% in assay [1] (setting [8]); 28.5% in assay [1] (at 50.0 µM); 1% in assay [2] (setting [7]); 2% in assay [2] (setting [8]); 3.05% in assay [2] (at 50.0 µM). The growth inhibition was -2% in assay [3] (setting [7]); 4% in assay [3] (setting [8]); 9.1% in assay [3] (at 50.0 µM); -3% in assay [4] (setting [7]); 1% in assay [4] (setting [8]); 6.15% in assay [4] (at 50.0 µM). For the same compound, the growth inhibition was 0% in assay [5] (setting [7]); 0% in assay [5] (setting [8]); -3.3% in assay [5] (at 50.0 µM); -2% in assay [6] (setting [7]); -3% in assay [6] (setting [8]); 22.6% in assay [6] (at 50.0 µM).
Take `CCCCCCCCCCCCCC1=NCC(C)(C)N1`: the growth inhibition in assay [1] (setting [7]) is 83% (active); in assay [1] (setting [8]), 100% (active); in assay [1] (at 50.0 µM) it was 99.2% (active); in assay [2] (setting [7]) it was 85% (active); in assay [2] (setting [8]), 100% (active); in assay [2] (at 50.0 µM), 97.3% (active). Further, the growth inhibition is 91% (active) in assay [3] (setting [7]); 100% (active) in assay [3] (setting [8]); 99.7% (active) in assay [3] (at 50.0 µM); 66% in assay [4] (setting [7]); 99% (active) in assay [4] (setting [8]); 97.8% (active) in assay [4] (at 50.0 µM). In addition, the growth inhibition is 89% (active) in assay [5] (setting [7]); 100% (active) in assay [5] (setting [8]); 99.7% (active) in assay [5] (at 50.0 µM); 82% (active) in assay [6] (setting [7]); 100% (active) in assay [6] (setting [8]); 99.5% (active) in assay [6] (at 50.0 µM).
Regarding `CC(=O)N1C(c2[nH]c3ccccc3c2-c2ccccc2)CCN1c1ccccc1` (configuration not stated), the growth inhibition in assay [1] (setting [7]) was -12%; in assay [1] (setting [8]) it was 74% (active); in assay [1] (at 50.0 µM), 64.1%; in assay [2] (setting [7]) it was -2%; in assay [2] (setting [8]), 51%; in assay [2] (at 50.0 µM), 54.7%. In addition, the growth inhibition in assay [3] (setting [7]) was 14%; in assay [3] (setting [8]), 87% (active); in assay [3] (at 50.0 µM), 83.2% (active); in assay [4] (setting [7]), 7%; in assay [4] (setting [8]), 73% (active); in assay [4] (at 50.0 µM), 69.9%. Moreover, the growth inhibition is -5% in assay [5] (setting [7]); 87% (active) in assay [5] (setting [8]); 63.2% in assay [5] (at 50.0 µM); -9% in assay [6] (setting [7]); 83% (active) in assay [6] (setting [8]); 71% (active) in assay [6] (at 50.0 µM).
For the compound `NC(Cc1nn[nH]n1)C(=O)O` (configuration not stated), the growth inhibition in assay [1] (setting [7]) was 3%; in assay [1] (setting [8]), -15%; in assay [1] (at 50.0 µM), -13.2%; in assay [2] (setting [7]) it was -6%; in assay [2] (setting [8]), -10%; in assay [2] (at 50.0 µM) it was -5.95%. In addition, the growth inhibition in assay [3] (setting [7]) was -16%; in assay [3] (setting [8]) it was -15%; in assay [3] (at 50.0 µM) it was -42.8%; in assay [4] (setting [7]), -11%; in assay [4] (setting [8]) it was -6%; in assay [4] (at 50.0 µM), 22.4%. The growth inhibition in assay [5] (setting [7]) is 10%; in assay [5] (setting [8]), -13%; in assay [5] (at 50.0 µM) it was 0.95%; in assay [6] (setting [7]), -18%; in assay [6] (setting [8]) it was -6%; in assay [6] (at 50.0 µM), -23%.
`c1ccc2c(c1)[nH]c1c[n+]3c(c[n+]12)[nH]c1ccccc13`: the growth inhibition in assay [1] (setting [7]) is 7%; in assay [1] (setting [8]), 53%; in assay [1] (at 50.0 µM), 71.6% (active); in assay [2] (setting [7]), 8%; in assay [2] (setting [8]) it was 47%; in assay [2] (at 50.0 µM), 5.45%. Besides, the growth inhibition in assay [3] (setting [7]) is 10%; in assay [3] (setting [8]), 67%; in assay [3] (at 50.0 µM), 58.9%; in assay [4] (setting [7]), -7%; in assay [4] (setting [8]), 29%; in assay [4] (at 50.0 µM), 45.2%. For the same compound, the growth inhibition is -8% in assay [5] (setting [7]); 50% in assay [5] (setting [8]); 6% in assay [5] (at 50.0 µM); 4% in assay [6] (setting [7]); 84% (active) in assay [6] (setting [8]); 80% (active) in assay [6] (at 50.0 µM).
In the case of `CCOc1c(N=Nc2ccccc2Cl)c(C)nn1C(=S)S`, the growth inhibition is -9% in assay [1] (setting [7]); 36% in assay [1] (setting [8]); 89.3% (active) in assay [1] (at 50.0 µM); -15% in assay [2] (setting [7]); 9% in assay [2] (setting [8]); 80.7% (active) in assay [2] (at 50.0 µM). Further, the growth inhibition in assay [3] (setting [7]) was 8%; in assay [3] (setting [8]), 4%; in assay [3] (at 50.0 µM), 77.3% (active); in assay [4] (setting [7]) it was -42%; in assay [4] (setting [8]), -6%; in assay [4] (at 50.0 µM), 92.2% (active). The growth inhibition in assay [5] (setting [7]) is -20%; in assay [5] (setting [8]) it was 17%; in assay [5] (at 50.0 µM) it was 74% (active); in assay [6] (setting [7]), -23%; in assay [6] (setting [8]), 40%; in assay [6] (at 50.0 µM), 96% (active).
For `O=[N+]([O-])c1cc(F)c(Sc2cc(Br)c([N+](=O)[O-])cc2F)cc1Br`, the growth inhibition in assay [1] (setting [7]) is 1%; in assay [1] (setting [8]) it was -16%; in assay [1] (at 50.0 µM), 8.85%; in assay [2] (setting [7]), -1%; in assay [2] (setting [8]), -8%; in assay [2] (at 50.0 µM), 9.55%. Moreover, the growth inhibition is -1% in assay [3] (setting [7]); -7% in assay [3] (setting [8]); 3.05% in assay [3] (at 50.0 µM); 1% in assay [4] (setting [7]); -21% in assay [4] (setting [8]); 43.5% in assay [4] (at 50.0 µM). Further, the growth inhibition was 6% in assay [5] (setting [7]); -3% in assay [5] (setting [8]); 28.9% in assay [5] (at 50.0 µM); 0% in assay [6] (setting [7]); -4% in assay [6] (setting [8]); 19.9% in assay [6] (at 50.0 µM).
As to `CC(=O)OC1SC(C)(C)n2c1nc1ccccc1c2=O` (configuration not stated), the growth inhibition in assay [1] (setting [7]) was 1%; in assay [1] (setting [8]) it was 56%; in assay [1] (at 50.0 µM), 44.1%; in assay [2] (setting [7]), -5%; in assay [2] (setting [8]) it was 53%; in assay [2] (at 50.0 µM) it was 23.7%. Moreover, the growth inhibition in assay [3] (setting [7]) was 6%; in assay [3] (setting [8]), 51%; in assay [3] (at 50.0 µM), 41%; in assay [4] (setting [7]) it was -8%; in assay [4] (setting [8]), 43%; in assay [4] (at 50.0 µM), 69.4%. In addition, the growth inhibition in assay [5] (setting [7]) was 1%; in assay [5] (setting [8]), 39%; in assay [5] (at 50.0 µM), 18.8%; in assay [6] (setting [7]), 2%; in assay [6] (setting [8]) it was 50%; in assay [6] (at 50.0 µM), 72% (active).

The record behind these values is PubChem BioAssay (NCI).
